Sampled rows, rich in hits. Any-hit rate of the full collection: about 8.8%.
ALDH1A1 block: ALDH1A1 (human) enzyme inhibition; P00352; Purified ALDH1A1, NADH fluorescence, propionaldehyde substrate; Potency, µM (top dose mostly 75.3 µM), for the others: at the highest dose activity, negative = inhibition, hits mostly inhibitors; 220,000 compounds, 7.3% hits;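 note: plate controls were no enzyme wells and a reference inhibitor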
HPGD block: HPGD (human) dehydrogenase inhibition | Potency, µM, for the others: at the top dose activity change, negative = inhibition, usual class: inhibitors | P15428 | purified HPGD, NADH fluorescence kinetic, PGE2 substrate | 150,000 compounds, 4.3% hits; note: % is set by controls: 0 for no effect and ±100 for the full control effect
Target sequence (P15428 whole entry, looked up): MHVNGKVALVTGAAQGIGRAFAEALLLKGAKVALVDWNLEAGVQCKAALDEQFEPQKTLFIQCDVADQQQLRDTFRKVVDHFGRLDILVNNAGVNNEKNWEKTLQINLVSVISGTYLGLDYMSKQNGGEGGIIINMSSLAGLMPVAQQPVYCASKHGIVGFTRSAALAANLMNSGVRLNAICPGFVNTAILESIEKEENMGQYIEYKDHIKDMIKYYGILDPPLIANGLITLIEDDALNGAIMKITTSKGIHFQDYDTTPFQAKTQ
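20 nM HPGD preincubated 15 min at room temperature with compound in 50 mM Tris-HCl pH 8, 0.01% Tween 20. Started with 1 mM NAD+ and 30 uM prostaglandin E2; NADH fluorescence (360/450 nm) read 5 times over 30-s intervals, last minus first.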
LMNA splice mod: changes lamin A minigene splicing in HeLa cells. HeLa LMNA splicing GFP/RFP minigene ratio, 48 h. Potency, µM (doses to about 46.1 µM), without a hit: at the highest dose ratio change, negative = inhibition, usual class: inhibitors. 200,000 compounds, 0.01% hits. AID 1487; active = well fitted inhibition curve with a large enough effect in the signal ratio, with a control signal flat, not every such curve was filed as active; inconclusive = small, poorly fitted or top-dose-only effect, or effect the other way, or a change in a side signal; the % refers to the signal ratio; note: % is set by controls: 0 for no effect and ±100 for the full control effect
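Read-out is the ratio of GFP to DsRed2 object intensity, acquired by 488 nm laser-scanning cytometry on HeLa lamin A-EGFP minigene reporter cells. Compound incubation 48 hrs at 37 °C in Opti-MEM with 2% FBS; DMSO 0.5% final.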
HTT ATP protect: cytoprotection in Huntington HTT-Q103 PC12 cell model; Potency, µM (highest dose often 56.4 µM), inactives show cytoprotection (ATP increase), usual class: activators; PC12 HTT-Q103 induced, cytoprotection, ATP luminescence, 40 h; AID 1471; 230,000 compounds, 0.14% hits; active = well fitted curve in the direction sought with a large enough effect; inconclusive = small, poorly fitted or top-dose-only effect, or another doubt; inactive = no such curve, though single readings can be large; an effect the other way counts as inactive or inconclusive; note: % of control where 0% means no effect; nearly all actives have a fitted effect of over 45% in size
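Cells were plated at 1500 per well in phenol red-free DMEM with 5% equine and 5% calf serum. Tebufenozide (100 nM final) and compounds were added, then ATPlite reagent, and luminescence was read.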
HTT aggregate: reduces HttQ103-GFP aggregates in PC12 cells | PC12 HttQ103-GFP aggregates, Acumen cytometry, 40 h | Potency, µM (titrated, usually from 46.1 µM), for inactives: top-dose activity change, negative = inhibition, hits mostly inhibitors | 220,000 compounds, 1.1% hits | AID 1688; active = well fitted curve in the direction sought with a large enough effect; inconclusive = small, poorly fitted or top-dose-only effect, or another doubt; inactive = no such curve, though single readings can be large; an effect the other way counts as inactive or inconclusive; note: % is set by controls: 0 for no effect and ±100 for the full control effect; nearly all actives have a fitted effect of over 60% in size
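Aggregates are detected as GFP objects 1–25 µm with signal 6 STDEV over background in lysates of induced PC12 cells. These carry Huntingtin exon 1 with 103 glutamines fused to GFP under an ecdysone promoter; compounds titrated.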
Numbers without * were called inactive; ? = inconclusive; / = no result given; [ ] = another dose, or the depositor's remark. Unless noted, calls come from the whole dose curve; as a rule, active = well fitted inhibition curve with a large enough effect (not every such curve was filed as active); inconclusive = small, poorly fitted or top-dose-only effect, or another doubt; inactive = no such curve, though single readings can be large or run the other way. Potency is the fitted concentration of half-maximal effect.

SMILES	ALDH1A1 block	HPGD block	LMNA splice mod	HTT ATP protect	HTT aggregate
Nc1ccc(N)c(Cl)c1	22.4µM*	?	/	-60.2%	/
CCOC(=O)c1cn(CC)c2ccc(S(=O)(=O)N3CCC(C)CC3)cc2c1=O	-12.1%	15.8µM*	2.0%	-18.1%[0.074 µM]	-7.5%
CC(C)COC(=O)n1ccc(C(=O)N2CCCCC2)n1	-3.0%	10µM*	2.4%	15.0%	1.2%
O=c1[nH]c(/C(=N\O)c2ccccc2)no1	23.8µM*	?	13.9%	14.8%	-9.0%
Cc1cccc(CNC(=O)Cn2nc(C)c3nn(-c4ccc(Cl)cc4)c(C)c3c2=O)c1	/	/	-4.9%[46 µM]	/	/
Cc1cccc(NC(=O)c2cc(NC(=O)C3CCCCC3C(=O)O)ccc2N2CCCCC2)c1 (stereo not given)	17.8µM*	0.9%	-5.3%	-1.5%[0.074 µM]	5.2%
CC(Oc1ccc(C(=O)c2ccccc2)cc1)C(=O)Nc1ccc(S(N)(=O)=O)cc1 (stereo not given)	10µM*	?	?	16.3%[10 µM]	1.6%
CCCCc1ccc(N2C(=O)[C@@H]3C(CC(N)=O)NC4(C(=O)Nc5ccc(F)cc54)[C@@H]3C2=O)cc1 (stereo not given in full)	14.1µM*	-12.3%	-7.8%	-15.3%	18.4%
Cc1cccc(-c2noc(-c3ccoc3C)n2)c1	-0.1%	/	0.3%[46 µM]	6.9%	20.1%
O=C(O)COc1ccccc1/C=C1\SC(=Nc2ccc(F)cc2)N(c2ccc(F)cc2)C1=O	-16.7%	/	/	-15.7%	11.3%
Cc1ccc(/C=C2\SC(=S)N(C3CCS(=O)(=O)C3)C2=O)cc1 (stereo not given)	-16.8%	/	/	29.9%	?
O=C(O)c1ccc(COc2ccccc2/C=C2\NC(=O)N(Cc3ccccc3F)C2=O)cc1	?	/	/	-3.2%[10 µM]	18.7%
CCN1C(=O)C2C(C1=O)N1C(c3cccs3)C3C(=O)N(CC)C(=O)C3N1C2c1cccs1 (stereo not given)	5.3%	-2.8%	16.6%	-1.5%	28.2µM*
Cc1ccc(OCC(=O)NCC2CCCO2)c(C)c1 (stereo not given)	0.8%	/	17.8%[46 µM]	-18.0%[10 µM]	-5.4%[9.22 µM]
CCOC(=O)CSc1nc(NCc2ccco2)c2ccccc2n1	?	-10.2%	1.1%	8.0%	7.5%
CCOC(=O)CSc1nc(C)c2cc(OC)ccc2n1	?	?	12.2%	-6.4%[0.074 µM]	-3.6%
CCCCC1(Cc2ccc([N+](=O)[O-])cc2)C(=O)N(c2ccccc2)N(c2ccccc2)C1=O	2.3%	1.6%	?	24.8%[10 µM]	10µM*
N=C1S/C(=C\c2ccccc2F)C(=O)N1c1ccc(F)cc1	5.2%	-13.1%	-7.7%	20.8%[10 µM]	8.9%
Cc1cccc(-n2c(-c3csc(C)c3C)n[nH]c2=S)c1	-13.2%	10µM*	3.8%	/	10.6%
CCNc1ncc2ncc(=O)n(Cc3ccc(F)cc3)c2n1	?	/	?	-101.7%	/
Cc1cccc(OCC(=O)Nc2nnc(-c3ccco3)s2)c1	31.6µM*	/	-13.4%[46 µM]	-29.4%	?
O=C(COC(=O)c1ccc(Br)o1)NCCc1ccccc1	3.8%	/	/	-30.1%	3.4%
COCc1nc2ccccc2n1Cc1c(F)cccc1Cl	-1.2%	/	?	-10.7%[10 µM]	14.0%[9.22 µM]
CCOCCCNC(=O)CSc1nc2nc(C)c(Cc3ccccc3)c(C)n2n1	-0.3%	/	1.9%[46 µM]	-16.0%	8.6%
CC(O)CCCCCCC/C=C/C=C/C(N)=O (stereo not given)	?	/	/	15.2%[10 µM]	/
SMILES	ALDH1A1 block	HPGD block	LMNA splice mod	HTT ATP protect	HTT aggregate
COc1cccc(N2CCN(C(=O)C3CCN(S(=O)(=O)c4cccc5nonc45)CC3)CC2)c1	/	/	-7.5%[46 µM]	/	/
CC(=O)c1cccc(NC(=O)CN2C(=O)CCc3cc(S(=O)(=O)N4CCCCC4)ccc32)c1	/	/	22.1%[46 µM]	/	/
O=C(O)c1ccc(COc2ccccc2Cl)cc1	-12.3%	12.6µM*	9.9%	-19.0%	-5.8%
Cc1ccc(S(=O)(=O)N/N=C/c2c(F)cccc2Cl)cc1	28.2µM*	-8.5%	-24.3%	-15.7%[10 µM]	7.7%
Cc1ccc(Cc2cnc(N3C(=N)SC(C)C3=O)s2)cc1 (stereo not given)	-3.5%	/	/	-73.7%	-18.7%
Cn1c(CN2CCOCC2)nc2cc(NC(=O)c3ccccc3[N+](=O)[O-])ccc21	/	/	-6.6%[46 µM]	/	/
Cc1nn(-c2ccccn2)c2c1C(=O)C(Br)CC2 (stereo not given)	11.2µM*	/	?	?	-11.7%

High-throughput results (PubChem)
